Screens as filed in PubChem.
FLuc counter – inhibits or activates purified firefly luciferase, miR-21 counter-screen. 360,000 compounds, 6.9% hits. Potency, µM (highest dose often 57.5 µM), without a hit: at the highest dose activity change, negative = inhibition, usual class: inhibitors. AID 588342. purified FLuc, Km substrates, luminescence inhibition. P08659;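 also: plate controls were vehicle for no effect and reference inhibitor for full effect; nearly all actives have a fitted effect of over 55% in size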
Target sequence (P08659 whole entry, looked up): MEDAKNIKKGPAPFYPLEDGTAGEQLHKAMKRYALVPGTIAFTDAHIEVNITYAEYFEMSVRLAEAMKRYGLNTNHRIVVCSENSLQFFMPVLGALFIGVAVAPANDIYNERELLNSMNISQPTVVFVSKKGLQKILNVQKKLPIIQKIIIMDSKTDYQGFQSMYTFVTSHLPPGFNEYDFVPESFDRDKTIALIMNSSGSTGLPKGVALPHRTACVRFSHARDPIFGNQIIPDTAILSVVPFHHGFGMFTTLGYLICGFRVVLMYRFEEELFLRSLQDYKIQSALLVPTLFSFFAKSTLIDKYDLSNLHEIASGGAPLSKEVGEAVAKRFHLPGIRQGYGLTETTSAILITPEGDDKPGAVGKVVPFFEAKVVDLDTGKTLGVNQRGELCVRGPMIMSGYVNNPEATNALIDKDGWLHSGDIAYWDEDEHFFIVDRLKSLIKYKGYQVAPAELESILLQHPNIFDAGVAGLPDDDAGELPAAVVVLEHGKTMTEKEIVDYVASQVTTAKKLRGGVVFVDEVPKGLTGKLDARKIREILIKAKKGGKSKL
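Biochemical qHTS of compounds, final roughly 60 µM downward over six points, against 10 nM purified firefly luciferase using Km concentrations of substrates (10 uM D-luciferin, 10 uM ATP) in Tris acetate pH 7.5 buffer; luminescence output.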
NPC1 prom act – activates the NPC1 promoter. Huh7 NPC1 promoter luciferase reporter, 24 h. Potency, µM (top dose mostly 9.22 µM), for the others: at the top dose activation, actives largely listed as activators. 320,000 compounds, 2.4% hits; also: % of control where 0% means no effect; nearly all actives have a fitted effect of over 60% in size
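In 1536-well qHTS, Huh7 cells harboring an NPC1 promoter–luciferase construct received compound for 24 h; activation was quantified by luminescence following luciferase reagent addition.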
ELG1 genotoxic – inducers of genotoxicity in HEK293T ELG1-luciferase cells; Potency, µM (doses to about 46 µM), without a hit: top-dose activity change, positive = activation, usual class: activators; AID 504466; 330,000 compounds, 1.3% hits; HEK293T ELG1-luciferase reporter, luminescence, 16 h; also: % of control where 0% means no effect; nearly all actives have a fitted effect of over 60% in size
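Step 1: seed 2,000 HEK293T ELG1-luciferase cells per well. Step 2: add compound or DMSO, incubate 16 hr at 37 °C. Step 3: ONE-Glo, 30 min at room temperature, read luminescence.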
KinaseGlo FLuc – Kinase-Glo luciferase inhibition (counter-screen); Q27757; Kinase-Glo luciferase, ATP luminescence, 8 min; Potency, µM (top dose mostly 38.3 µM), without a hit: top-dose activity change, negative = inhibition, hits mostly inhibitors; 200,000 compounds, 0.28% hits; also: % is scaled to controls: 0 for no effect and ±100 for the full control effect; nearly all actives have a fitted effect of over 60% in size
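Substrate mix (final 50 mM imidazole pH 7.2, 50 mM KCl, 7 mM MgCl2, 10 uM ATP, 0.01% Tween 20, 0.05% BSA) plus pin-tool compound, then Kinase-Glo detection mix; 8 min ambient, luminescence read.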
SMN2 splice up – enhancers of SMN2 splice variant expression. HEK293 SMN2-luciferase splicing reporter, luminescence, 30-36 h. Potency, µM (titrated, usually from 46.1 µM), for the others: at the highest dose activity change, positive = activation, most hits filed as activators. 210,000 compounds, 2.8% hits; also: % of control where 0% means no effect; nearly all actives have a fitted effect of over 55% in size
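qHTS luciferase splicing reporter: luminescence rises when SMN2 exon 7 is included in transfected HEK293 cells. Compound exposure lasted 30-36 h at 37C, with 4.5 mM final sodium butyrate as control, followed by a ONE-Glo read.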
Rab9 prom act – activates the Rab9 promoter; AID 485297; Huh7 Rab9 promoter-luciferase reporter, luminescence, 24 h; Potency, µM (highest dose often 9.22 µM), without a hit: at the highest dose activation, negative = inhibition, usual class: activators; 320,000 compounds, 2.8% hits; also: % of control where 0% means no effect; nearly all actives have a fitted effect of over 60% in size
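Measured in stably transfected Huh7 cells bearing a Rab9 promoter–luciferase construct: 24 h compound treatment at 37 °C, followed by luminescence detection.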
Active calls of the source: *; u = inconclusive; x = no result given; [ ] = remark or other dose. Only some compounds are listed: those with a hit (about 7.4% of all), similar ones and a draw of the others. Calls follow the shape of the dose curve; as a rule, active = well fitted curve in the direction sought with a large enough effect; inconclusive = small, poorly fitted or top-dose-only effect, or another doubt; inactive = no such curve, though single readings can be large; an effect the other way counts as inactive or inconclusive. Potency is read from the fitted curve at half-maximal effect.

SMILES	FLuc counter	NPC1 prom act	ELG1 genotoxic	KinaseGlo FLuc	SMN2 splice up	Rab9 prom act
O=C(CCNS(=O)(=O)c1ccc2c(c1)CCN2C(=O)C1CC1)N1CCN(c2ccc(F)cc2)CC1	-8%	x	x	x	x	x
O=C(O)c1ccccc1NC(=O)c1cc2ccccc2oc1=O	7.6µM*	3.5µM*	u	x	x	2.8µM*
CC(=O)c1cnc(Nc2cccc(Cl)c2Cl)s1	u	23%	u	-5%	13µM*	u
COc1ccc(-c2cc3ccccc3oc2=O)cc1NC(=O)c1cccnc1	11µM*	-6%	-4%	3%	-5%	7%
c1ccc2oc(-c3csc(NCC4CCCO4)n3)cc2c1 (stereo not given)	1.5µM*	1.6µM*	2.3µM*	5%	u	0.4µM*
CN1CCN(C(=S)c2ccc(-c3cc(Cl)ccc3Cl)o2)CC1	17µM*	3%	-1%	x	x	2%
COc1ccc(-c2csc(NC(=S)NC(=O)c3ccco3)n2)cc1	0%	-3%	20%	-1%	u	-1%
COCC(C)n1c(C)cc(C(=O)CSc2nnnn2-c2ccc(O)cc2)c1C (stereo not given)	21µM*	6%	3%	0%	0%	10%
CCCNC(=O)C1CC(=O)N(c2ccc(OCc3ccc(F)cc3)cc2)C1 (stereo not given)	4.8µM*	0.63µM*	6.5µM*	x	x	0.89µM*
CCCCc1nnc(NC(=O)C2=COCCO2)s1	17µM*	2.5µM*	15µM*	x	x	4.5µM*
COC(=O)C(C)N1C(=O)S/C(=C/c2cc(C)n(-c3ccccn3)c2C)C1=O (stereo not given)	3µM*	1.6µM*	2.6µM*	2%	-42%	0.89µM*
CCOC(=O)Cc1csc(NC(=O)c2ccc3c(c2)OCO3)n1	12µM*	0%	2%	-7%	u	0%
CC(C)c1ccc2oc(-c3ccc(NC(=O)c4cc5ccccc5o4)cc3)nc2c1	-2%	x	x	x	-23%	x
O=C(O)c1ccc(N=NN2CCCCC2)cc1	11µM*	u	u	-13%	26%	1.3µM*
Cc1ccc(N2C(=O)c3ccccc3C2C(=O)c2cc(C)ccc2O)cc1 (stereo not given)	u	23%	-1%	1%	13µM*	21%
O=C(CC1N=C2c3ccccc3N=C(SCc3ccccc3Cl)N2C1=O)NCc1cccs1 (stereo not given)	-11%	x	x	x	x	x
CC(=O)Nc1nc2c(C)cc(NC(=O)C3CCCCC3)cc2s1	x	2.2µM*	u	x	x	1.8µM*
CC(/C=C1\SC(=S)N(CCC(=O)Nc2ccccc2O)C1=O)=C\c1ccccc1	2%	6%	-2%	x	x	7%
CCn1cnc2cc(NCc3cccs3)ccc21	u	u	u	2%	u	26%
N/C(=N\OC(=O)Cc1ccccc1)c1cccnc1	-2%	-4%	3%	0%	-12%	-4%
O=c1oc2ccccc2cc1-c1nc(-c2cccs2)no1	0.6µM*	x	x	x	x	x
COc1ccc(/C=C/c2nnc(NC(=O)COc3ccc(C)cc3)s2)cc1	-1%	21%	10%	8%	5µM*	3%
COc1ccc(OCC(=O)N/N=C2\CCc3ccccc32)cc1	19µM*	2%	u	-5%	-5%	7%
Nc1cccn2c(-c3ccc(Cl)c(Cl)c3)cnc12	3µM*	u	u	-5%	3.5µM*	3.2µM*
N[C@@H](Cc1c[nH]c2ccc([N+](=O)[O-])cc12)C(=O)O	x	x	x	-4%[7.66 µM]	8%[9.22 µM]	x
SMILES	FLuc counter	NPC1 prom act	ELG1 genotoxic	KinaseGlo FLuc	SMN2 splice up	Rab9 prom act
Cc1c(Cl)cccc1-c1ccc(CNCCSc2nnnn2-c2ccccc2)o1	-15%	x	x	x	-8%	x
CC(=O)Nc1ccc2c(c1)nc(C)n2Cc1ccccc1	-2%	-1%	2%	x	x	-1%
COc1ccc(OC)c(-c2csc(NC(=O)Cc3ccc(F)cc3)n2)c1	17µM*	-6%	-13%	x	x	-2%
O=C(COc1ccc2c(c1)OCO2)Nc1nncs1	9.5µM*	14%	u	x	x	26%
Cc1ccc(C(=O)O/N=C(\N)c2ccc(Br)cc2)cc1C	u	13%	16µM*	17%	-11%	18%
COCCOC(=O)CSc1ncccc1-c1nc2cc(C)c(C)cc2[nH]1	2.1µM*	u	u	13µM*	16µM*	3.5µM*
CC(=O)Nc1ccc2c(c1)ncn2-c1ccccc1	11µM*	2.8µM*	21µM*	x	x	1.4µM*
COc1ccc(Cc2nc3ccc(C(=O)N4CCCC4)cc3o2)cc1	13µM*	3.2µM*	u	x	x	2.2µM*
Cc1ccc(CNC(=O)Cn2c(=O)n(-c3ccc(C)cc3)c(=O)c3c2c2cc(C)ccc2n3C)cc1	-7%	x	x	x	x	x
COc1ccc2oc(=O)cc(CN3CCN(C(=O)c4ccccc4)CC3)c2c1	3%	x	x	x	2%	x
Cc1ccc(C)c(N2CCN(C(=O)c3cccn3-c3nnc(N4CCCCC4)s3)CC2)c1	-14%	x	x	x	x	x
O=C(COc1ccc2ccc(=O)oc2c1)Nc1cccnc1	-10%	2%	1%[9.26 µM]	x	x	-5%
COc1ccc(C2CC(=O)Nc3c2c(=O)n(C)c2nc4ccccc4n32)cc1 (stereo not given)	-19%	x	x	x	12%	x
COc1cc2c(cc1NC(=O)c1ccncc1)oc1ccccc12	u	27%	u	1%	-8%	25%
COc1ccccc1C(C)NCC(=O)Nc1ccccc1C(F)(F)F (stereo not given)	-9%	-1%	-5%	-3%	4.5µM*	6%
CCc1ccc(NC(=O)C(Cc2ccccc2)NS(=O)(=O)c2ccc3c(c2)c(=O)n(C)c(=O)n3C)cc1 (stereo not given)	-10%	x	x	x	2%	x
O=C(Nc1cccc(NC(=O)c2cccs2)c1)c1cccnc1	u	-1%	-7%	-2%	3%	-1%
CC1CCN(C(=O)CSc2c(C(C)C)cnc3c2c(=O)n(C)c(=O)n3C)CC1	-6%	x	x	x	x	x
Nc1ncnc2c1c(I)cn2C1OC(CO)C(O)C1O (stereo not given)	x	x	x	-5%	-90%	x
Cc1cn2c(=O)cc(COC(=O)c3ccc(NC(=O)C(C)Oc4ccccc4)cc3)nc2s1 (stereo not given)	5%	x	x	x	x	x
Cc1ccc(S(=O)Cc2ccc(C(=O)NC3CCCCCC3)o2)cc1 (stereo not given)	6%	x	x	x	12%	x
CSCCC=O	x	x	x	x	4%	x
CCOC(=O)C(C)On1c(-c2ccc(Cl)cc2)nc2ccc([N+](=O)[O-])cc21 (stereo not given)	15µM*	29%	12%	-1%	-4%	18%
COc1ccccc1C1C(C(N)=O)=C(C)Nc2nc(-c3ccccc3Cl)nn21 (stereo not given)	-1%	-1%	15%	0%	-31%	-6%
CCCCNC(=O)CSc1nc(N)c(C(=O)Nc2ccc(OC)cc2)s1	17µM*	26%	10%	x	x	28%
